Among the data in the OligoGym collection are sensor-assay potency score (higher = more potent) values, retold here.
Also: reference of the scale not given here.

One experiment deals with PPP1R3A. Put plainly: pooled miR-30 sensor sort-seq; sequence = guide strand. Conditions: shRNA.
TTGAACAATGAATAGTCCCATT came in with a sensor-assay potency score (higher = more potent) of -1.02.
Still for that read-out and setting: next, TTGGTGAATGAGACACATCTGC: -0.3.
TATAGGTACAAATTCATTCTGA had a sensor-assay potency score (higher = more potent) of 0.416.
Regarding TTGATGAACAAACTTGACCAGT, the sensor-assay potency score (higher = more potent) is -0.427.
The same measure, in the same setting: then TTACATATACTAACTTCTCAAA, with -1.14; and TTGTTTTTCATTAACACCTAAA, with -0.918; and TAAAATGTCATAATGTGTCTGC, with 0.498.
Same read-out and setting: next, TTGAATTACAAATATTTTCTGA: -0.0203; TATAGGTATTTAATGATCCAAA: -1.48.
Still for that read-out and setting: then TTTGTTTTTCATTAACACCTAA, with -0.646; and TGGATTAGCATTATCATCCAGG, with -0.615.
In turn, TTATCATCAACTCTAATTCTTT displayed a sensor-assay potency score (higher = more potent) of -0.712.

The target of another experiment is PPP2R2B. Described as above. Conditions: shRNA.
For the sequence TATTTCTAAACTCTTCAGGTAA, the sensor-assay potency score (higher = more potent) was -0.582.
The same measure, in the same setting: next, TTCATAGAGGGAACACAGCTTG: -0.115; TTCTATTCCAATCATTTCCTGT: -0.465; TTGACTAGTATTCAGTATGTGA: -0.666.
The same measure, in the same setting: then TCTGTTGCTTGGATCTTCCGGC, with 0.454; and TTAAATACTACAGACAACCTCA, with 0.289.
Consider TTTTACTCTCCTGCTCTCGTTG, for which the sensor-assay potency score (higher = more potent) is -0.655.
As for TTCTATTTCTAAACTCTTCAGG, the sensor-assay potency score (higher = more potent) stood at 0.0206.
Regarding TAAACTCTTCAGGTAATCGAAC, the sensor-assay potency score (higher = more potent) was -0.877.
